# Values joined by “and” are separate entries in the source; they are usually repeats but may differ in a detail not shown here. Identical values can stand only once. About 120 (0.75%) of roughly 16,000 compounds were called active. Roughly 4% stayed inconclusive and do not appear here. Calls follow the shape of the dose curve; as a rule, active = well fitted inhibition curve with a large enough effect; inconclusive = small, poorly fitted or top-dose-only effect; inactive = no such curve, though single readings can be large or run the other way. The full list was thinned out, with actives kept by preference. More than one record can exist for a structure, and the calls need not agree.
# Target: Rap guanine nucleotide exchange factor 3 (Homo sapiens) (UniProt O95398)
# Experiment: Validation qHTS for antagonist of cAMP-regulated guanine nucleotide exchange factor 3 (EPAC1); also: nearly all actives have a fitted effect of over 75% in size
# Conditions: EPAC1 Rap1B-BODIPY-GDP exchange, fluorescence; series mostly up to 150 µM; activity change, negative = inhibition: at the top concentration
# Outline: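 EPAC1 (100 nM) mixed with 250 nM RAP1B-BODIPY-GDP and 50 uM GDP; compounds in concentration series, 5 min at room temperature. Fluorescence (ex 480/em 540 nm) read every 5 min for 30 min; normalized to ATA control and DMSO.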
# Potency is read from the fitted curve at half-maximal effect.
# Chain of Rap guanine nucleotide exchange factor 3 (Homo sapiens) (O95398 whole entry, looked up): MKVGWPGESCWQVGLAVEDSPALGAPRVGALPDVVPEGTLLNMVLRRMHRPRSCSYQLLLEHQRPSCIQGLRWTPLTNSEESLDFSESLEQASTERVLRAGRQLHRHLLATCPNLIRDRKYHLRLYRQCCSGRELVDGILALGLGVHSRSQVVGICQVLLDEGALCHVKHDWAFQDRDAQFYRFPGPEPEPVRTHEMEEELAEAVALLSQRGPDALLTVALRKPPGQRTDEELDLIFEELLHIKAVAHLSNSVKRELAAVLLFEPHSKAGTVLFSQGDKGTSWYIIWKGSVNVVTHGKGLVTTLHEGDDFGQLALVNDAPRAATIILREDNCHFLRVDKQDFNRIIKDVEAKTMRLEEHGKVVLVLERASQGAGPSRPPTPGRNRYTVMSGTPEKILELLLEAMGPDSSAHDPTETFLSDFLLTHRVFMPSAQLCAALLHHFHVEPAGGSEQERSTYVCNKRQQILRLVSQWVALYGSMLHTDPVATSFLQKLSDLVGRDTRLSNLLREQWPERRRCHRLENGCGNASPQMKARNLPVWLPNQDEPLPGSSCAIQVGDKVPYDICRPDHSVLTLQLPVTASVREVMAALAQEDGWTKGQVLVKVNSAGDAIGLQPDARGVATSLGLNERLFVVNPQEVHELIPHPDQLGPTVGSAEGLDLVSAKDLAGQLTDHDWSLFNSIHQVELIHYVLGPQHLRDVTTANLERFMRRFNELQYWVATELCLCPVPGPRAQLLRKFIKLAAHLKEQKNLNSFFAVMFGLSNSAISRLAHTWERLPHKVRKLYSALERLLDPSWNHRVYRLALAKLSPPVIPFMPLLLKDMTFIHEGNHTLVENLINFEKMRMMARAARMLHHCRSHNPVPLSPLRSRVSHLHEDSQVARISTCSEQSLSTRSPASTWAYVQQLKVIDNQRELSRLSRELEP
Compound,"activity change, negative = inhibition",Potency
COc1ccc(C(=O)N2CCC3(CC2)CN(c2ncccn2)C3)cc1,1.47% (inactive),–
Nc1ncnc2c1nc(Br)n2[C@@H]1O[C@H]2COP(=O)(O)O[C@@H]2[C@@H]1O,–,2.82 µM (active)
N[C@@H](Cc1ccc(O)c(I)c1)C(=O)O,-7.65% [at 75.8 µM] (inactive),–
Cc1ccc2c(c1)CN(CCC(=O)NCc1cc(C)n(C)n1)CC(C)O2 (stereo not given),5.77% (inactive),–
CN(C)c1ccc(/C=C/c2ccnc3c(-c4ccccc4)cccc23)cc1,17.8% (inactive),–
CN(C)c1ccc(/C=C2\C(=O)Nc3ccccc32)cc1,–,inactive
COc1ccc(-n2c(=O)c(CCc3ccccc3)nc3cnc(N4CCNCC4)nc32)cc1,10.6% (inactive),–
O=C1C=CC2=C3c4cc(O)c(O)cc4C[C@@]3(O)COC2=C1,-19.9% (inactive),–
O=C(O)c1cc2ccccc2c(Cc2c(O)c(C(=O)O)cc3ccccc23)c1O,–,50.1 µM (active)
CCCc1c(OCCCCc2nn[nH]n2)ccc(C(C)=O)c1O,–,inactive
O=S(=O)(NCc1ccccc1)[C@@H]1CC2C=CC1C2 (stereo not given in full),0.734% (inactive),–
CCCCCCCCCCCCCCCC[n+]1ccc(C)c2ccccc21,–,63.1 µM (active)
CC(C)=CCC1=C(O)c2ccccc2C(=O)C1=O,–,inactive
COc1ccc(OC)c(-c2ccnc(-n3ncc(C(=O)N(C)CCc4ccccn4)c3C)n2)c1,18.1% (inactive),–
CCc1oc2ccccc2c1C(=O)c1cc(Br)c(O)c(Br)c1,–,100 µM (active)
CO[C@H]1C=CO[C@@]2(C)Oc3c(C)c(O)c4c(O)c(cc(O)c4c3C2=O)NC(=O)/C(C)=C\C=C/[C@H](C)[C@H](O)[C@@H](C)[C@@H](O)[C@@H](C)[C@H](OC(C)=O)[C@@H]1C,-10.9% (inactive),–
COc1cc2c(cc1OC)CN(C(=O)[C@@H]1C[C@H](NCc3cn(C)c4ccccc34)CN1C1Cc3ccccc3C1)CC2,-8.75% (inactive),–
O=C(c1cccc(F)c1)N1CCC[C@@]2(CCN(Cc3ccncc3)C2)C1,11.1% (inactive),–
CCCCC(CC)COC(=O)CC(C(=O)OCC(CC)CCCC)S(=O)(=O)O (stereo not given),–,56.2 µM (active) and 25.1 µM (active)
Cc1cc(C)n(-c2cccc(C(=O)NCC3Cc4cccc(-c5cccnc5)c4O3)c2)n1 (stereo not given),6.83% (inactive),–

Compound,"activity change, negative = inhibition",Potency
c1csc(CNc2ncncc2-c2ccoc2)c1,7.04% (inactive),–
COC(=O)c1c(OCCN2CCCCC2)cc(=O)n2c1CCN(Cc1cccc3nccnc13)CC2,-0.569% (inactive),–
CCN1CCCC1CNC(=O)c1cnn(-c2ncc3c(n2)-c2ccc(OC)cc2CC3)c1C1CC1 (stereo not given),12.9% (inactive),–
c1ccc(Cc2nnc3n2CCN(Cc2cnc(-c4ccccc4)s2)CC3)cc1,20.3% (inactive),–
CN(Cc1cnc2ccccn12)C1CCN(c2cccc(NC(=O)c3cccnc3)c2)CC1,-5.71% (inactive),–
C[C@@H]1[C@H](c2ccccc2)OCCS(=O)(=O)N1Cc1ccccc1Br,-15.5% (inactive),–
CN(C)c1ccc(/C=C/C=C/c2ccnc3ccccc23)cc1,24.3% (inactive),–
CC(C)(C)OC(=O)NS(=O)(=O)NOCc1ccccc1,18.2% (inactive),–
Cc1c(-c2ccccc2)oc2cc(O)ccc2c1=O,-1.8% (inactive),–
CCC1CN(CC(=O)NC(C)c2c(C)nn(C)c2C)Cc2cc(OC)ccc2O1 (stereo not given),5.2% (inactive),–
Cc1ccc(-c2ccnc(-n3ncc(C(=O)NCCN4CCOCC4)c3C3CC3)n2)o1,0.535% (inactive),–
Cc1c(C(=O)N(C)CC2CCCN(C)C2)cnn1-c1nccc(-c2ccco2)n1 (stereo not given),10.4% (inactive),–
CCC1CN(CCNC(=O)c2ccccc2-n2cccn2)Cc2cc(OC)ccc2O1 (stereo not given),21.6% (inactive),–
O=C(O)c1cc(O)c2c(c1)[C@H]([C@H]1c3cc(C(=O)O)cc(O)c3C(=O)c3c(O[C@@H]4O[C@H](CO)[C@@H](O)[C@H](O)[C@H]4O)cccc31)c1cccc(O[C@@H]3O[C@H](CO)[C@@H](O)[C@H](O)[C@H]3O)c1C2=O,–,100 µM (active)
COc1cc(-c2ccc(N=Nc3ccc4c(S(=O)(=O)O)cc(S(=O)(=O)O)c(N)c4c3O)c(OC)c2)ccc1N=Nc1ccc2c(S(=O)(=O)O)cc(S(=O)(=O)O)c(N)c2c1O,12.3% [at 27.4 µM] (inactive),31.6 µM (active)
COc1ccc2c(c1)[C@@]1(C)CCC[C@](C)(CO)C1CC2 (stereo not given in full),-3.59% (inactive),–
CC(=O)OC1CCC2(C)C3=C(CCC2C1(C)C)[C@@]1(C)CCC(C(C)CCC=C(C)C)[C@@]1(C)CC3 (stereo not given in full),-0.323% (inactive),–
CCCCC(CC)COS(=O)(=O)O (stereo not given),-7.64% (inactive),–
Cc1cc2ccccc2c[n+]1CC(=O)c1ccc(F)cc1,13.1% (inactive),–

# From PubChem BioAssay AID1645882 (National Center for Advancing Translational Sciences (NCATS), 2021)
